Reference: the supplement of paper PMC12494721
Where a name gives a salt, the structure may show the parent alone.

Columns and labels:
Conditions in all cases: 20 µM; incubation time: 27 h, anaerobic, 37 °C;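 for the amine columns active = adjusted P below 0.05 in both replicates with a change the same way and a mean fold change under 0.8 or over 1.25; inactive = the rest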
[1] = tested on: Clostridium sporogenes DSM 1664; experiment: growth (OD595) fold change vs plate DMSO controls (fold change (ratio)); higher = more growth
Method in brief: (§1)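 To obtain OD, 595 nm absorbance readings were blank-subtracted, corrected for compound background using 20 µM compound solutions in water, and multiplied by a calibration factor of 5. They came from 96-well mGAM cultures grown anaerobically for 27 h at 37 °C and shaken before reading. Growth is the fold change relative to the median of plate DMSO controls. Two biological replicates were averaged, and fold changes above 1.5 were set to NA.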

[2] = tested on: Escherichia coli IAI1; experiment: as above
Method in brief: as §1

[3] = tested on: Klebsiella aerogenes DSM 30053; experiment: as above
Method in brief: as §1

[4] = tested on: Ruminococcus gnavus DSM 108212; experiment: as above
Method in brief: as §1

[5] = tested on: Klebsiella aerogenes DSM 30053; experiment: fold change of Histamine concentration vs plate DMSO controls (fold change (ratio)); higher = more amine produced, active = hit call of the paper (significant change in both replicates, either direction)
Method in brief: (§2)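 Each value is the fold change relative to DMSO-only wells on the same plate. Four gut bacterial strains were grown anaerobically in mGAM at 37 °C for 27 h in 80 µL wells, starting at OD 0.1 before a 1:1 dilution, with compounds at 20 µM final (sweeteners 50 µM). Whole cultures were extracted with cold acetonitrile/methanol containing 0.1% formic acid, centrifuged, and amines were quantified by LC–triple-quadrupole MS (dynamic MRM) against external calibration curves with within-batch drift correction. Values are means of 2 biological replicates.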

[6] = tested on: Clostridium sporogenes DSM 1664; experiment: fold change of Tryptamine concentration vs plate DMSO controls (fold change (ratio)); higher = more amine produced, active = hit call of the paper (significant change in both replicates, either direction)
Method in brief: as §2

[7] = tested on: Ruminococcus gnavus DSM 108212; experiment: as above
Method in brief: as §2

[8] = tested on: Escherichia coli IAI1; experiment: fold change of Putrescine concentration vs plate DMSO controls (fold change (ratio)); higher = more amine produced, active = hit call of the paper (significant change in both replicates, either direction)
Method in brief: as §2

[9] = tested on: Klebsiella aerogenes DSM 30053; experiment: as above
Method in brief: as §2

[10] = tested on: Escherichia coli IAI1; experiment: fold change of Cadaverine concentration vs plate DMSO controls (fold change (ratio)); higher = more amine produced, active = hit call of the paper (significant change in both replicates, either direction)
Method in brief: as §2

[11] = tested on: Klebsiella aerogenes DSM 30053; experiment: as above
Method in brief: as §2

[12] = tested on: Ruminococcus gnavus DSM 108212; experiment: fold change of 2-Phenylethylamine concentration vs plate DMSO controls (fold change (ratio)); higher = more amine produced, active = hit call of the paper (significant change in both replicates, either direction)
Method in brief: as §2

Compound | growth [1] | growth [2] | growth [3] | growth [4] | fold change of Histamine concentration [5] | fold change of Tryptamine concentration [6] | fold change of Tryptamine concentration [7] | fold change of Putrescine concentration [8] | fold change of Putrescine concentration [9] | fold change of Cadaverine concentration [10] | fold change of Cadaverine concentration [11] | fold change of 2-Phenylethylamine concentration [12]
C[N+](C)(C)CCCl | 1.05 | 0.994 | 0.986 | 0.97 | 1.01 (inactive) | 1.03 (inactive) | 1.06 (inactive) | 0.949 (inactive) | 0.82 (inactive) | 0.863 (inactive) | 1.08 (inactive) | 1.06 (inactive)
O=C(O)C(F)(F)C(F)(F)C(F)(F)C(F)(F)C(F)(F)C(F)(F)C(F)(F)C(F)(F)F [PFNA (Perfluorononanoic acid)] | 1.04 | 1 | 1.01 | 1.05 | 1.01 (inactive) | 0.955 (inactive) | 0.968 (inactive) | 1.01 (inactive) | 0.994 (inactive) | 1.03 (inactive) | 0.982 (inactive) | 0.915 (inactive)
C=C[C@H]1CN2CC[C@H]1C[C@H]2[C@H](OC(=O)OCC)c1ccnc2ccc(OC)cc12 [Quinine ethyl carbonate] | 1.08 | 1.01 | 1.01 | 0.915 | 0.967 (inactive) | 1.01 (inactive) | 0.955 (inactive) | 1.03 (inactive) | 0.985 (inactive) | 1.01 (inactive) | 0.993 (inactive) | 1.03 (inactive)
CCC1(CC)C(=O)C=CNC1=O [Pyrithyldione] | 0.889 | 0.977 | 1.04 | 0.877 | 1.03 (inactive) | 0.966 (inactive) | 1.02 (inactive) | 1.01 (inactive) | 1.03 (inactive) | 1 (inactive) | 1.02 (inactive) | 0.996 (inactive)
Oc1ccc(Cl)cc1Cc1cc(Cl)ccc1O [Dichlorophen] | 0.903 | 0.835 | 0.919 | 0.819 | 1.13 (inactive) | 0.732 (inactive) | 0.561 (active) | 1.21 (inactive) | 0.97 (inactive) | 1.66 (active) | 0.975 (inactive) | 0.635 (inactive)
OC(Cn1cncn1)(c1ccc(F)cc1)c1ccccc1F (configuration not stated) | 1.15 | 1.06 | 1.01 | 0.99 | 1.01 (inactive) | 0.985 (inactive) | 0.984 (inactive) | 1.03 (inactive) | 1.02 (inactive) | 1.03 (inactive) | 0.992 (inactive) | 0.948 (inactive)
C=CC(N)=O [Acrylamide] | 0.971 | 0.969 | 0.977 | 0.973 | 0.995 (inactive) | 1.03 (inactive) | 0.999 (inactive) | 0.967 (inactive) | 0.987 (inactive) | 1.04 (inactive) | 0.972 (inactive) | 1.03 (inactive)
C[N+]12CCC(CC1)C(OC(=O)C(O)(c1ccccc1)c1ccccc1)C2 (configuration not stated) [Clidinium bromide] | 1.02 | 1.04 | 1.07 | 1 | 0.975 (inactive) | 0.952 (inactive) | 1.03 (inactive) | 0.957 (inactive) | 0.981 (inactive) | 1 (inactive) | 1 (inactive) | 1.02 (inactive)
CCOC(=O)CC(SP(=S)(OC)OC)C(=O)OCC (configuration not stated) | 0.873 | 1.03 | 1.01 | 0.941 | 0.998 (inactive) | 1.06 (inactive) | 1.02 (inactive) | 1.01 (inactive) | 0.994 (inactive) | 0.997 (inactive) | 0.993 (inactive) | 1 (inactive)
CCCC[N+]1(C)[C@@H]2C[C@@H](OC(=O)[C@H](CO)c3ccccc3)C[C@H]1[C@@H]1O[C@@H]12 (some centres not stated) [N-Butylscopolammonium bromide] | 0.954 | 1.22 | 0.974 | 1.06 | 1.03 (inactive) | 0.921 (inactive) | 0.946 (inactive) | 1.27 (inactive) | 1.01 (inactive) | 0.975 (inactive) | 0.99 (inactive) | 0.913 (inactive)
CNC(=O)ON=C(C)SC | 1.01 | 0.969 | 1 | 0.984 | 1.04 (inactive) | 1.06 (inactive) | 1.06 (inactive) | 1 (inactive) | 0.967 (inactive) | 0.892 (inactive) | 1 (inactive) | 1.09 (inactive)
CC1(C)[C@H](/C=C(\Cl)C(F)(F)F)[C@@H]1C(=O)OC(C#N)c1cccc(Oc2ccccc2)c1 (some centres not stated) | 0.953 | 0.991 | 0.981 | 0.999 | 0.987 (inactive) | 0.918 (inactive) | 1.03 (inactive) | 0.976 (inactive) | 0.987 (inactive) | 1.02 (inactive) | 0.995 (inactive) | 1.08 (inactive)
CCOc1ccc(C(C)(C)COCc2cccc(Oc3ccccc3)c2)cc1 | 1.14 | 1.03 | 1.01 | 1.13 | 0.97 (inactive) | 1.03 (inactive) | 1.05 (inactive) | 1.01 (inactive) | 0.984 (inactive) | 0.969 (inactive) | 1.05 (inactive) | 1.05 (inactive)
Nc1ccncc1 [Dalfampridine] | 0.947 | 0.992 | 1.02 | 0.985 | 0.957 (inactive) | 1 (inactive) | 1 (inactive) | 0.968 (inactive) | 0.989 (inactive) | 0.957 (inactive) | 1 (inactive) | 0.991 (inactive)
CC(C)C[C@H]1C(=O)N2CCC[C@H]2[C@]2(O)O[C@](NC(=O)[C@@H]3C=C4c5cccc6[nH]c(Br)c(c56)C[C@H]4N(C)C3)(C(C)C)C(=O)N12 [Bromocryptine mesylate] | 1.19 | 1.05 | 1.11 | 1.06 | 0.914 (inactive) | 0.868 (inactive) | 1.03 (inactive) | 1.03 (inactive) | 0.98 (inactive) | 1.04 (inactive) | 1.01 (inactive) | 1 (inactive)
Cc1cc(C)nc(Nc2ccccc2)n1 | 0.995 | 1.06 | 0.999 | 1.01 | 0.986 (inactive) | 1 (inactive) | 1 (inactive) | 1.05 (inactive) | 1.02 (inactive) | 1.05 (inactive) | 1.02 (inactive) | 1.04 (inactive)
N#Cc1c[nH]cc1-c1cccc2c1OC(F)(F)O2 | 0.873 | 0.959 | 0.984 | 1.17 | 1.01 (inactive) | 1.03 (inactive) | 0.939 (inactive) | 0.993 (inactive) | 0.977 (inactive) | 1.08 (inactive) | 0.981 (inactive) | 0.972 (inactive)
CC[C@H](C)[C@H]1O[C@]2(C=C[C@@H]1C)C[C@@H]1C[C@@H](C/C=C(\C)[C@@H](O[C@H]3C[C@H](OC)[C@@H](O[C@H]4C[C@H](OC)[C@@H](O)[C@H](C)O4)[C@H](C)O3)[C@@H](C)/C=C/C=C3\CO[C@@H]4[C@H](O)C(C)=C[C@@H](C(=O)O1)[C@]34O)O2.CO[C@H]1C[C@H](O[C@H]2[C@H](C)O[C@@H](O[C@@H]3/C(C)=C/C[C@@H]4C[C@@H](C[C@]5(C=C[C@H](C)[C@@H](C(C)C)O5)O4)OC(=O)[C@@H]4C=C(C)[C@@H](O)[C@H]5OC/C(=C\C=C\[C@@H]3C)[C@]54O)C[C@@H]2OC)O[C@@H](C)[C@@H]1O | 1.09 | 1.01 | 1.05 | 1.05 | 0.985 (inactive) | 0.855 (inactive) | 0.906 (inactive) | 0.989 (inactive) | 0.99 (inactive) | 0.968 (inactive) | 0.996 (inactive) | 0.885 (inactive)
CC(NC(C)(C)C)C(=O)c1cccc(Cl)c1 (configuration not stated) [Bupropion hydrochloride] | 0.957 | 1.01 | 0.949 | 1.02 | 1.08 (inactive) | 0.987 (inactive) | 1.08 (inactive) | 1.02 (inactive) | 0.995 (inactive) | 1 (inactive) | 0.97 (inactive) | 1.12 (inactive)
Cc1cc(C2CC2)nc(Nc2ccccc2)n1 | 0.944 | 1.01 | 0.977 | 0.987 | 1.04 (inactive) | 0.966 (inactive) | 0.968 (inactive) | 0.975 (inactive) | 0.972 (inactive) | 1.01 (inactive) | 0.99 (inactive) | 1.2 (inactive)
Oc1ccc(C(c2ccc(O)cc2)(C(F)(F)F)C(F)(F)F)cc1 [Bisphenol AF] | 1.04 | 1.07 | 0.956 | 0.983 | 1.08 (inactive) | 0.718 (inactive) | 0.717 (active) | 1.01 (inactive) | 0.989 (inactive) | 1.03 (inactive) | 0.99 (inactive) | 0.723 (inactive)
Cc1cc(C(C#N)c2ccc(Cl)cc2)c(Cl)cc1NC(=O)c1cc(I)cc(I)c1O (configuration not stated) [Closantel] | 0.0125 | 1.08 | 1.03 | 0.185 | 0.981 (inactive) | 0.0178 (active) | 0.121 (active) | 1.19 (inactive) | 0.984 (inactive) | 1.32 (active) | 1.05 (inactive) | 0.13 (active)
CCc1cnc(C2=NC(C)(C(C)C)C(=O)N2)c(C(=O)O)c1 (configuration not stated) | 1 | 1.06 | 0.985 | 1.09 | 1 (inactive) | 0.954 (inactive) | 1.01 (inactive) | 1.03 (inactive) | 1.02 (inactive) | 0.991 (inactive) | 0.993 (inactive) | 0.984 (inactive)
CSc1nnc(C(C)(C)C)c(=O)n1N | 0.994 | 1.01 | 1 | 0.945 | 0.976 (inactive) | 0.982 (inactive) | 1.07 (inactive) | 0.945 (inactive) | 0.978 (inactive) | 0.959 (inactive) | 1.04 (inactive) | 1.13 (inactive)
O=[N+]([O-])O[C@H]1CO[C@H]2[C@@H]1OC[C@H]2O[N+](=O)[O-] [Isosorbide dinitrate] | 0.818 | 1.09 | 1.08 | 1.25 | 0.954 (inactive) | 1.03 (inactive) | 1 (inactive) | 1.06 (inactive) | 0.97 (inactive) | 0.94 (inactive) | 1.02 (inactive) | 1.06 (inactive)
C[N+]1(C)CCOC(O)(c2ccc(-c3ccc(C4(O)C[N+](C)(C)CCO4)cc3)cc2)C1 (configuration not stated) [Hemicholinium bromide] | 1.04 | 0.992 | 1.2 | 1.27 | 0.912 (inactive) | 1.18 (inactive) | 1.06 (inactive) | 1.01 (inactive) | 0.995 (inactive) | 0.928 (inactive) | 1.02 (inactive) | 1.07 (inactive)
